# Screening results (PubChem BioAssay)
# Wee1 stabilizer: human Wee1 degradation inhibition, primary screen | HeLa Luc-Wee1K328M stability, luciferase luminescence; 100% = proteasome inhibitor MG132 effect | P30291 | reporter increase, % at 5 µM | actives 1.2% (n = 220,000) | AID 1321;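 active = activation above the mean of all tested compounds plus 3 SD, set per screening run, cut at about 8.8% in these data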;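 also: cells exposed to compound for 20 h before luminescence read; 0% = DMSO alone and 100% = MG132 at 30 µM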
# Target sequence (P30291 whole entry K328M): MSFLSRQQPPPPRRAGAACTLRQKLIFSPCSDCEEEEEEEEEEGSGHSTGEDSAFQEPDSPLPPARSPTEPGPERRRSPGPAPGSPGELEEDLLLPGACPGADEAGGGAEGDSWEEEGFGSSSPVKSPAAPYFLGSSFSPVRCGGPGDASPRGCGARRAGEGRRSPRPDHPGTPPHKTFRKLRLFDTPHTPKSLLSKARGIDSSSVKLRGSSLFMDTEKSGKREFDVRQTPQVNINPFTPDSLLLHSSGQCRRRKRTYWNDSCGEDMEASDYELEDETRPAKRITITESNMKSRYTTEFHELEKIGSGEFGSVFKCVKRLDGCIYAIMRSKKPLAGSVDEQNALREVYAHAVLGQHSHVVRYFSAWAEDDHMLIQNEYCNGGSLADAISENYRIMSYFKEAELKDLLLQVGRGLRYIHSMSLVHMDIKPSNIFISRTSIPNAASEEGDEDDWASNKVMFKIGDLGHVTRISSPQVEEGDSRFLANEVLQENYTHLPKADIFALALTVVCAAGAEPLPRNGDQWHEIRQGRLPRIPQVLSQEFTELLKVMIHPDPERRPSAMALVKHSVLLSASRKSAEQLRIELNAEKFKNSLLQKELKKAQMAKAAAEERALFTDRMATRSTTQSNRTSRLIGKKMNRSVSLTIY
# DAX1 inh-1: DAX1 (NR0B1) inhibition, primary screen. HEK293T StAR-luciferase reporter, SF-1/DAX-1 repression relief. inhibition, % at 6.8 µM. actives 1.1% (n = 370,000). AID 652010;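 active = inhibition above the mean over all tested compounds plus 3 SD, cut at about 3.6% in these data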;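 also: 0% = DAX-1 cells with DMSO and 100% = cells lacking DAX-1 with DMSO; higher inhibition means more luminescence from relief of DAX-1 repression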
# DAX1 inh-2: NR0B1 (DAX1) inhibition; HEK293 Gal4-DAX1 luciferase reporter, luminescence; P51843; actives 0.99% (n = 340,000); inhibition, % at 6.75 µM;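 active = inhibition above the mean over all tested compounds plus 3 SD, cut at about 4.2% in these data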;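 also: 0% = DAX1-transfected cells with DMSO and 100% = empty-vector control cells with DMSO; inhibition shows as a rise in luminescence from relieved DAX1 repression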
# hgDAF-12 ag: hgDAF-12 agonism, primary luciferase screen | AID 687014 | actives 1.8% (n = 370,000) | HEK293 GAL4-hgDAF12 UAS-luciferase reporter, agonist luminescence; normalized to butyrate control | activation, % at 6.8 µM;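 active = activation above a cutoff set at the mean of all screened compounds plus 3 SD, cut at about 10% in these data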;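 also: 0% = DMSO wells and 100% = sodium butyrate wells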
# hcDAF-12 act: activates DAF-12 receptor from parasite H. contortus. activation, % at 6.8 µM. HEK293 hcDAF-12 lit1-tk-luc reporter, luminescence; 0% DMSO, 100% Δ7-dafachronic acid. actives 1.4% (n = 370,000). AID 652067;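 active = activation above the mean of all tested compounds plus 3 SD, cut at about 5.5% in these data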;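 also: 100% = response to 3 µM Δ7-dafachronic acid high control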
# ssDAF-12 act: activators of S. stercoralis DAF-12 nuclear receptor. HEK293 ssDAF-12/GRIP1 lit1-tk-luc reporter, luminescence; % of 3 µM dafachronic acid response. activation, % at 6.8 µM. AID 652126. actives 1% (n = 370,000);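 active = activation above the mean over all tested compounds plus 3 SD, cut at about 0.9% in these data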;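 also: 0% = DMSO-only wells and 100% = 3 µM delta7-dafachronic acid wells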
# DAX1 conf: confirmation of human DAX1 (NR0B1) inhibitors; actives 87% (n = 2,400); shares compounds with DAX1 inh-1; HEK293T StAR-promoter luciferase reporter, SF-1/DAX-1 repression; inhibition, % at 6.8 µM;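 active = inhibition above the average of every tested compound plus 3 SD, cut at about 3.8% in these data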;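 also: 0% = DAX-1 cells with DMSO and 100% = no DAX-1 control cells with DMSO; active compounds raise luminescence by relieving repression of the StAR reporter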
# SF1 mutant ctr: nonselective inhibitor or artifact in SF-1 mutant DAX1 counter-screen; actives 78% (n = 2,400); inhibition, % at 6.8 µM; HEK293 StAR-luciferase, SF-1 AF2 mutant, luminescence; AID 652136; shares compounds with DAX1 inh-1;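 active = inhibition above the mean of all tested compounds plus 3 SD, cut at about 3% in these data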;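 also: 0% = DAX-1 transfected cells with DMSO and 100% = cells without DAX-1 with DMSO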
# LXRb hcDAF ctr: activates human LXR-beta, counter-screen for hcDAF-12 agonists; shares compounds with hcDAF-12 act; HEK293 Gal4-LXR tk-luc reporter, luminescence, 24 h; normalized: DMSO 0%, positive control 100%; activation, % at 6.8 µM; 3,400 tested, under 10 active; AID 743027;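 active = mean percent activation of the reporter above a cutoff set as the average over tested compounds plus their standard deviation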
# hcDAF12 ag: hcDAF-12 agonism, confirmation assay. shares compounds with hcDAF-12 act. HEK293 hcDAF-12 lit1-tk-luc reporter, luminescence; % of Δ7-dafachronic acid response. activation, % at 6.8 µM. actives 61% (n = 3,400). AID 743032;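 active = mean activation across triplicate tests above the threshold derived from the earlier primary screen, cut at about 5.5% in these data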;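 also: 0% = DMSO only wells and 100% = 3 µM Δ7-dafachronic acid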
# * marks the source's active call; other numbers are inactive results; · = not tested or not shown. Shown are actives, neighbours in structure and some others; about 4.6% of the full set was active somewhere.
SMILES,Wee1 stabilizer,DAX1 inh-1,DAX1 inh-2,hgDAF-12 ag,hcDAF-12 act,ssDAF-12 act,DAX1 conf,SF1 mutant ctr,LXRb hcDAF ctr,hcDAF12 ag
Cc1ccc(N=Nc2cc(C)ccc2N)cc1,6,4.7*,0,17*,20*,2.8*,18*,8.1*,2,22*
COc1cccc(-c2nc3n(n2)CCc2ccccc2-3)c1,·,8.3*,4.3*,20*,17*,2.0*,7.5*,4.1*,1,16*
O=C1CC(Sc2nnc(-c3ccccc3O)o2)C(=O)N1c1ccccc1 (configuration not stated),-2,0,2,-3,-2,-2,·,·,·,·
CCN(Cc1ccc(Cl)s1)C(=O)c1cccc(OCc2c(C)noc2C)c1,·,-2,-1,-4,-1,-1,·,·,·,·
O=C(Nc1cccc(OC(F)(F)F)c1)[C@@H]1O[C@H](CO)[C@H](O)[C@H](O)[C@H]1O,·,1,·,1,0,-1,·,·,·,·
CCCCNCCCOc1ccc(C)cc1Br,3,0,-1,-2,-1,-1,·,·,·,·
O=c1[nH]c2ccccc2nc1-c1ccc(Cl)cc1,1,1,0,6,5,0,·,·,·,·
Cc1ccc(/C=N/Nc2ccc(Cl)c(C(=O)O)c2)s1,7,6.7*,-2,22*,19*,4.1*,12*,9.1*,2,12*
CCC[C@H]1[C@@H](NC(=O)c2cccnc2)CC[C@@]23CCCN2C(=O)CCC[C@@H]13,·,·,·,1,-1,-2,·,·,·,·
CC(=O)Nc1ccc(/C(C)=N/NC(=O)c2ccc(CN3CCOCC3)cc2)cc1,-3,1,0,3,-1,-2,·,·,·,·
Cc1ccc2oc(C(=O)Nc3nnc(C)s3)c(C)c2c1,3,1,1,5,3,-1,·,·,·,·
O=C(O)c1cc(N/N=C/C(Cl)=C/c2ccccc2)ccc1Cl,1,13*,-4,28*,11*,2.2*,22*,12*,2,13*
Clc1ccccc1NN=Cc1ccccn1,·,8.0*,2,19*,13*,1.0*,7.6*,4.7*,1,9.6*
Cc1ccc(-c2noc(-c3ccccc3Br)n2)cc1,0,5.5*,4.2*,14*,16*,2.9*,16*,7.8*,2,21*
Cc1cccc(C(=O)Nc2c(-c3ccc(C(F)(F)F)cc3)nc3ncccn23)c1,·,0,·,3,4,0,·,·,·,·
CCOC(=O)c1sc(=NC(=O)c2ccccc2Br)n(C)c1C,·,7.4*,1,11*,13*,1,9.6*,4.2*,2,10*
O=C(Nc1ccc2c(c1)OCCO2)c1ccccc1Cl,·,9.0*,2,12*,7.2*,0,16*,9.4*,1,8.1*
COc1cc(/C=N/Nc2nncc3ccccc23)cc(OC)c1OC,·,1,1,8,0,-1,·,·,·,·
C=CCN1[C@H](CO)[C@H](c2ccccc2)[C@@H]1C#N,·,0,·,-6,-2,-1,·,·,·,·
CCC(=O)c1ccc(OCC(=O)Nc2nc(-c3cccnc3)cs2)cc1,·,1,-2,2,3,0,·,·,·,·
Cc1ccc(C#N)c(SCC(=O)Nc2nccs2)n1,7,6.3*,0,20*,18*,3.0*,12*,6.6*,2,22*
CCc1nnc(NC(=O)CSc2nc(C)cc(C)c2C#N)s1,5,6.7*,-1,11*,7.7*,-1,15*,8.4*,1,9.5*
COc1ccc(CC(=O)O/N=C(\N)c2ccccn2)cc1OC,·,1,1,1,0,0,·,·,·,·
COc1ccc(Cl)cc1Cn1c(C)c(C(=O)NCc2cccc(Cl)c2)sc1=O,·,-1,·,-5,0,-2,·,·,·,·
CC(C)c1ccc(-n2cnn(-c3ncccc3[N+](=O)[O-])c2=O)cc1,4,6.8*,1,22*,22*,2.4*,20*,10*,2,14*
SMILES,Wee1 stabilizer,DAX1 inh-1,DAX1 inh-2,hgDAF-12 ag,hcDAF-12 act,ssDAF-12 act,DAX1 conf,SF1 mutant ctr,LXRb hcDAF ctr,hcDAF12 ag
O=C1CCC[C@H]2C[C@H](NCc3ccc(Br)cc3)CC[C@]23CCCN13,·,·,·,0,3,0,·,·,·,·
Cc1ccccc1N1C(=O)C2C3C=CC(CC3)C2C1=O (configuration not stated),·,0,-1,-1,0,-1,·,·,·,·
CCC/C(C(=O)NCCO)=C1/c2ccccc2C(=O)N1c1ccccc1,·,0,0,1,4,0,·,·,·,·
COc1ccc2oc(C(=O)NCC3CCCO3)c(C)c2c1 (configuration not stated),·,6.5*,1,6,12*,1,5.1*,2,1,6.5*
O=S(=O)(/N=C(/Nc1nc2ccccc2s1)c1ccccc1)c1ccccc1,·,14*,0,12*,8.9*,1.5*,5.0*,4.2*,1,3
COc1ccc(C2NC(=S)NC3=C2CCCC3=C2SCCS2)cc1 (configuration not stated),4,88*,5.0*,50*,7.9*,0,13*,2,0,2
O=C(O)/C(=C\c1ccccc1)c1ccc2ccccc2c1,·,1,·,-1,1,-1,·,·,·,·
Oc1c(N=Nc2ccccc2)sc2ccccc12,9.8*,5.5*,3,13*,18*,3.5*,19*,7.4*,2,18*
CCc1ccc(C2CC(=O)N(c3cccc(F)c3)C3=C2C(=O)OC3)cc1 (configuration not stated),1,0,0,0,-1,0,·,·,·,·
CN(C(=O)c1ccco1)c1nc2c(s1)CCCC2,2,5.1*,1,12*,8.6*,1.6*,16*,6.4*,1,8.3*
O=C1Nc2ccccc2/C1=C/c1cccnc1,4,-1,-1,9,-2,-2,·,·,·,·
CC(C)NC(=O)NC(=O)COc1ccc(Br)cc1Br,8,6.3*,2,12*,7.5*,0,17*,6.7*,2,6.0*
